# Source: PubChem BioAssay
# Test system: not listed separately
# Experiment: probe aNOTCH2 binding on compound microarray – biochemical, small-molecule microarray, 635/667 nm fluorescence, primary screen (AID 1121);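 further: score merges feature fluorescence read at 667 nm with its signal to noise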
# Conditions: higher = more signal
row,Compound,composite z-score
1,O=C/C=C/c1ccccc1Cl,-0.0866
2,[N-]=[N+]=NCc1ccccc1[C@H]1OC(c2ccc(OCCCO)cc2)=N[C@@]1(Cc1ccccc1N=[N+]=[N-])C(=O)NCc1ccccc1,0.0243
3,O=C1c2ccccc2[C@](Cc2ccccc2I)(C(=O)O)[C@H](c2ccc(CO)cc2)N1C1CCCCC1,-0.0708
4,C=CCC(OC(C)=O)[C@@H]1[C@@H](N(Cc2cc3ccccc3o2)C(=O)Cc2ccc(F)cc2)c2cc(OCCCO)ccc2N1C(=O)c1ccc(-c2ccccc2)cc1 (stereo partly specified),0.0017

# Target: Carbonic anhydrase 2 (Homo sapiens) (UniProt P00918)
# Experiment: compounds binding carbonic anhydrase 2 – biochemical, small-molecule microarray, Alexa647-labelled CAII, profiling panel (AID 1122)
# Conditions: CAII-A647 binding fluorescence, higher = more signal
row,Compound,composite z-score
1,C=CCc1cccc([C@@H]2[C@@H](C)CC[C@H]3C(=O)N4[C@H](c5cccc(CC=C)c5)[C@@H](C)CC[C@H]4C(=O)N23)c1,0.244
2,CCCCCCc1nc(C2CC2)c(C)c2c1[Si](C(C)C)(C(C)C)OC2,-0.364
3,CC(C)(C)OC(=O)CC[C@]1(C(=O)NCCN2CCOCC2)N=C(c2ccc(OCCCO)cc2)O[C@H]1c1ccccc1CN=[N+]=[N-],0.865
4,CCOC(=O)C[C@H]1[C@H](OC(=O)c2ccccc2-c2ccccc2)[C@@H](NC(=O)c2ccc(-c3ccccc3)cc2)c2cc(OCCCO)ccc2N1C(=O)Cc1ccc(OC)cc1,-0.0176
5,C=CCN1C(=O)[C@@]2(Cc3ccccc3)N=C(c3ccc(OCCCO)cc3)O[C@H]2c2ccccc21,0.622
6,C=CCC(OC(C)=O)[C@@H]1[C@@H](N(Cc2cc3ccccc3o2)C(=O)c2ccc(C)cc2)c2cc(OCCCO)ccc2N1C(=O)c1ccc2ccccc2n1 (stereo partly specified),-0.135
7,C=C(C(=O)CC[C@H](OC(=O)c1ccccc1-c1ccccc1C(=O)O)c1ccc(CO)o1)C(C)C,0.368
